# Test results as given in PubChem BioAssay (NCI).
# Compounds without any hit were thinned out: in the full panel of roughly 83,000, 20% have a hit.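 Negative percent growth values reflect cell death: -40 means 40% of the cells present at the start died, and -100 means all died.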 Active and inactive are the calls of the source. The calls were made as follows: active = growth percent below 10; inactive = the rest.
# Tested on: HCC-2998 colon
# Assay: NCI-60 one-dose screen, 48 h (100 = growth as untreated, 0 = no growth, -100 = all killed)
# Conditions: 10 µM unless noted
row,SMILES,growth
1,C/C(=N\NC(=O)c1ccccc1O)c1cccc(/C(C)=N/NC(=O)c2ccccc2O)n1,18.4% (inactive)
2,O=[N+]([O-])c1ccc(-c2nc(N3CCOCC3)c3c4c(sc3n2)CCCC4)cc1,102% (inactive)
3,O=C(Nn1c2c(sc1=Nc1ccccc1)C(=O)c1ccccc1C2=O)c1cc2ccc1CCc1ccc(cc1)CC2,86.8% (inactive)
4,N=C(N)c1ccc(-c2ccc(-c3cc(Cl)cc(Cl)c3)o2)o1,-77.8% (active)
5,O=C(NNc1nccc(Nc2ccc(S(=O)(=O)Nc3ccncc3)cc2)n1)c1ccccc1,21.4% (inactive)
6,O=C1/C(=C/c2cccs2)SC(=S)N1CCCN1CCOCC1,112% (inactive)
7,CCN(CC)C(=S)SC(SC(=S)N(CC)CC)C(=O)c1nnn(-c2ccc([N+](=O)[O-])cc2)c1C,104% (inactive)
8,C=C(C)[C@@H]1CC[C@]2(C(=O)O)CC[C@]3(C)[C@H](CC[C@@H]4[C@@]5(C)C[C@@H](Cc6cn(CCO[C@@H]7O[C@H](COC(C)=O)[C@H](OC(C)=O)[C@H](OC(C)=O)[C@H]7OC(C)=O)nn6)[C@H](O)C(C)(C)[C@@H]5CC[C@]43C)[C@@H]12,81.5% (inactive)
9,O=C(Cn1cc(CN2CCCCCC2)nn1)Nc1ccc2c(ccn2Cc2ccccc2)c1,97.6% (inactive)
10,COc1ccc(C(c2cc(OC)c(OC)c(OC)c2)N2CCN(c3ccccc3)CC2)cc1 (stereo not drawn),93.3% (inactive)
11,CCN(CC)CCNC(=O)c1cn2ncnc(Oc3ccc(NC(=O)Nc4ccc(Cl)c(C(F)(F)F)c4)c(F)c3)c2c1C,-88.9% (active)
12,Cc1ccc(-n2c(=S)[nH]c3sc4c(c3c2=O)CCC(=O)C4)cc1,80.8% (inactive)
13,C/C(Nc1ccc(Cl)c(Cl)c1)=C1\CCOC1=O,90.3% (inactive)
14,COc1cc(-c2cc(-c3cccs3)c(C#N)c(N3CCOCC3)n2)cc(OC)c1OC,86.4% (inactive)
15,CCN1CC(=O)N(/N=C2\C(=O)Nc3ccccc32)C1=S,99.4% (inactive)
16,C=CCn1cc(-c2nc3ccccc3s2)c2cc(-c3ccc4c5c(cccc35)C(=O)N(N)C4=O)ccc21,102% (inactive)
17,N=C(N)c1ccc(-c2ccc(-c3ccc(Cl)cc3)s2)nc1,-78.2% (active)
18,Cc1cc2c(O)c(-c3cccc(Cl)c3)c3sc(=O)oc3c2cc1C,73.1% (inactive)
19,N#Cc1cccc(NC(=O)c2oc3ccccc3c2-c2cnn(-c3ccccc3)c2)c1,71.1% [50 µM] (inactive)
20,Cc1cc2c(O)c(-c3cc(Cl)ccc3Cl)c3sc(=O)oc3c2cc1C,102% (inactive)
21,Cc1ccccc1NC(=O)c1sc2nc(C)c(C(=O)/C=C/c3ccccc3)cc2c1N,-36.9% (active)
22,COc1cc(NC(C)CCCNC(C)C)c2ncccc2c1OC (stereo not drawn),91.7% (inactive)
23,COc1cc(CNC(=O)CCCC/C=C/C(C)C)ccc1OCc1nnc(Nc2ccc([N+](=O)[O-])cc2)o1,83.6% (inactive)
24,COP(=O)(OC)C(C)(C)CC(=O)CC(C#N)(C#N)C(C#N)C#N,92.6% (inactive)
25,COC(=O)CCC(=O)C(=O)OC,-38.5% [10 mM] (active)
26,Clc1ccc(CNc2c3ccccc3nc3ccccc23)cc1,-10.2% (active)
27,COc1ccc2nc(NC(=O)CSc3nnc4n3S(=O)(=O)c3ccccc3N4C)sc2c1,108% (inactive)
28,CCc1nc2c(=O)[nH]cnc2o1,109% (inactive)

# Tested on: KM12 colon
# Assay: as above
# Conditions: 10 µM unless noted
row,SMILES,growth
1,COC(=O)c1c2c(c(C)[n+]([O-])c1C)C(=O)C(NCc1ccc(Cl)cc1)=CC2=O,48.8% (inactive)
2,C=C1C(=O)O[C@H]2[C@H]1CC/C(COC(=O)CCSCCC(=O)OC/C1=C/CC[C@@]3(C)O[C@H]3[C@H]3OC(=O)C(=C)[C@@H]3CC1)=C\CC[C@@]1(C)O[C@@H]21,34.3% (inactive)
3,Cc1c(-n2nnc(-c3nc4ccccc4s3)c2N)c(=O)n(-c2ccccc2)n1C,106% (inactive)
4,O=C(c1cc2ccccc2o1)c1nn(-c2ccccc2)/c(=N/N=Cc2cn(-c3ccccc3)nc2-c2cc3ccccc3oc2=O)s1,96.5% (inactive)
5,C=CCn1c(SCC(=O)NCc2cc(C)c(O)c(C)c2)nc2ccc(Cl)cc2c1=O,104% (inactive)
6,CNC(=O)c1c(NC(=O)c2ccc(C(F)(F)F)cc2)sc2c1CCC(=O)C2,-36.4% (active)
7,O=C(Nc1ccc(-c2nc(N3CCOCC3)c3cccn3n2)cc1)Nc1cccnc1,9.01% (active)
8,COc1ccc(/C(C)=C(/c2ccc(OCCCN(C)C)cc2)c2ccc(OC(=O)Cc3ccccc3)cc2)cc1,73.9% (inactive)
9,O=C(NCc1ccccc1)Nc1ccccc1CNc1nc(Nc2ccc(OCCN3CCCC3)cc2)ncc1Cl,94.2% (inactive)
10,CN1C(=O)/C(=C/c2ccc(C(=O)Nc3ncc(Cc4ccc(Cl)cc4)s3)cc2)SC1=S,21.1% (inactive)
11,CCN1C(=O)N(CC)C2C1NN=c1s/c(=C\c3cccc([N+](=O)[O-])c3)c(=O)n12 (stereo not drawn),12.1% (inactive)
12,CCN(CC)CCOc1ccc(C(=C(C)c2ccc(Cl)cc2)c2ccc(OCCN(CC)CC)cc2)cc1,-79% (active)
13,C/C(=N\NC(=O)c1ccccc1O)c1cccc(/C(C)=N/NC(=O)c2ccccc2O)n1,22.6% (inactive)
14,O=[N+]([O-])c1ccc(-c2nc(N3CCOCC3)c3c4c(sc3n2)CCCC4)cc1,95.5% (inactive)
15,O=C(Nn1c2c(sc1=Nc1ccccc1)C(=O)c1ccccc1C2=O)c1cc2ccc1CCc1ccc(cc1)CC2,78.8% (inactive)
16,N=C(N)c1ccc(-c2ccc(-c3cc(Cl)cc(Cl)c3)o2)o1,-78.9% (active)
17,O=C(NNc1nccc(Nc2ccc(S(=O)(=O)Nc3ccncc3)cc2)n1)c1ccccc1,101% (inactive)
18,O=C1/C(=C/c2cccs2)SC(=S)N1CCCN1CCOCC1,96.8% (inactive)
19,CCN(CC)C(=S)SC(SC(=S)N(CC)CC)C(=O)c1nnn(-c2ccc([N+](=O)[O-])cc2)c1C,98% (inactive)
20,C=C(C)[C@@H]1CC[C@]2(C(=O)O)CC[C@]3(C)[C@H](CC[C@@H]4[C@@]5(C)C[C@@H](Cc6cn(CCO[C@@H]7O[C@H](COC(C)=O)[C@H](OC(C)=O)[C@H](OC(C)=O)[C@H]7OC(C)=O)nn6)[C@H](O)C(C)(C)[C@@H]5CC[C@]43C)[C@@H]12,55.9% (inactive)

row,SMILES,growth
1,O=C(Cn1cc(CN2CCCCCC2)nn1)Nc1ccc2c(ccn2Cc2ccccc2)c1,93.8% (inactive)
2,COc1ccc(C(c2cc(OC)c(OC)c(OC)c2)N2CCN(c3ccccc3)CC2)cc1 (stereo not drawn),65.1% (inactive)
3,CCN(CC)CCNC(=O)c1cn2ncnc(Oc3ccc(NC(=O)Nc4ccc(Cl)c(C(F)(F)F)c4)c(F)c3)c2c1C,-30.5% (active)
4,Cc1ccc(-n2c(=S)[nH]c3sc4c(c3c2=O)CCC(=O)C4)cc1,41.7% (inactive)
5,C/C(Nc1ccc(Cl)c(Cl)c1)=C1\CCOC1=O,96.2% (inactive)
6,COc1cc(-c2cc(-c3cccs3)c(C#N)c(N3CCOCC3)n2)cc(OC)c1OC,105% (inactive)
7,CCN1CC(=O)N(/N=C2\C(=O)Nc3ccccc32)C1=S,94.7% (inactive)
8,C=CCn1cc(-c2nc3ccccc3s2)c2cc(-c3ccc4c5c(cccc35)C(=O)N(N)C4=O)ccc21,100% (inactive)
9,N=C(N)c1ccc(-c2ccc(-c3ccc(Cl)cc3)s2)nc1,-74.8% (active)
10,Cc1cc2c(O)c(-c3cccc(Cl)c3)c3sc(=O)oc3c2cc1C,64.3% (inactive)
11,N#Cc1cccc(NC(=O)c2oc3ccccc3c2-c2cnn(-c3ccccc3)c2)c1,81.5% [50 µM] (inactive)
12,Cc1cc2c(O)c(-c3cc(Cl)ccc3Cl)c3sc(=O)oc3c2cc1C,59.1% (inactive)
13,Cc1ccccc1NC(=O)c1sc2nc(C)c(C(=O)/C=C/c3ccccc3)cc2c1N,9.57% (active)
14,COc1cc(NC(C)CCCNC(C)C)c2ncccc2c1OC (stereo not drawn),106% (inactive)
15,COc1cc(CNC(=O)CCCC/C=C/C(C)C)ccc1OCc1nnc(Nc2ccc([N+](=O)[O-])cc2)o1,71.6% (inactive)
16,COP(=O)(OC)C(C)(C)CC(=O)CC(C#N)(C#N)C(C#N)C#N,104% (inactive)
17,COC(=O)CCC(=O)C(=O)OC,2.17% [10 mM] (active)
18,Clc1ccc(CNc2c3ccccc3nc3ccccc23)cc1,35.6% (inactive)
19,COc1ccc2nc(NC(=O)CSc3nnc4n3S(=O)(=O)c3ccccc3N4C)sc2c1,111% (inactive)
20,CCc1nc2c(=O)[nH]cnc2o1,110% (inactive)
